Data: PubChem BioAssay (NCATS)
Records with an inconclusive call do not appear. Active and inactive are the calls of the source. The call rests on the fitted dose curve; in most records, active means well fitted curve in the direction sought with a large enough effect; inconclusive means small, poorly fitted or top-dose-only effect, or another doubt; inactive means no such curve, though single readings can be large; an effect the other way counts as inactive or inconclusive.

Legend:
[1] = Quantitative High-Throughput drug screen in 47 multiple myeloma cell lines against the NCATS MIPE library collection: AMO1_DSMZ cell viability assay (AID 1918927; further: nearly all actives have a fitted effect of over 30% in size)
Summary of the method: (§1)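 Viability readout: CellTiter-Glo luminescence following 5 min room-temperature incubation with reagent. Prior exposure: 48 h, 37C, humidified 5% CO2, 500 cells per well.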

[2] = Quantitative High-Throughput drug screen in 47 multiple myeloma cell lines against the NCATS MIPE library collection: ARP1_JJKsccF8 cell viability assay (AID 1918928; further: nearly all actives have a fitted effect of over 40% in size)
Summary of the method: (§2)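 Here, 48 h treatment with MIPE 4.0 agents at 37 °C preceded an ATP luminescence read. Plating density was 500 cells per well.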

[3] = Quantitative High-Throughput drug screen in 47 multiple myeloma cell lines against the NCATS MIPE library collection: Karpas620_DSMZ cell viability assay (AID 1918959); further: nearly all actives have a fitted effect of over 30% in size
Summary of the method: (§3)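 Myeloma cell lines, 500 cells per well, exposed to MIPE 4.0 library compounds for 48 h at 37C, 5% CO2. Viability from ATP by CellTiter-Glo luminescence; normalised to DMSO (100%) and media-only (0%) wells.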

[4] = Quantitative High-Throughput drug screen in 47 multiple myeloma cell lines against the NCATS MIPE library collection: KMM1_JCRB cell viability assay (AID 1918960); further: nearly all actives have a fitted effect of over 30% in size
Summary of the method: as §2

[5] = Quantitative High-Throughput drug screen in 47 multiple myeloma cell lines against the NCATS MIPE library collection: Karpas417_ECACC cell viability assay (AID 1918961); settings: Karpas417 myeloma viability, CellTiter-Glo ATP luminescence, 48 h; viability (% of DMSO): at 45.8 µM (top of the series)
Summary of the method: as §3

[6] = Quantitative High-Throughput drug screen in 47 multiple myeloma cell lines against the NCATS MIPE library collection: JIM1_ECACC cell viability assay (AID 1918964)
Summary of the method: as §1

[7] = Quantitative High-Throughput drug screen in 47 multiple myeloma cell lines against the NCATS MIPE library collection: INA6_PLB cell viability assay (AID 1918965; further: nearly all actives have a fitted effect of over 55% in size)
Summary of the method: as §3

[8] = Quantitative High-Throughput drug screen in 47 multiple myeloma cell lines against the NCATS MIPE library collection: JJN3_DSMZ cell viability assay (AID 1918966; further: nearly all actives have a fitted effect of over 50% in size)
Summary of the method: as §1

[9] = Quantitative High-Throughput drug screen in 47 multiple myeloma cell lines against the NCATS MIPE library collection: H1112_PLB cell viability assay (AID 1918967; further: nearly all actives have a fitted effect of over 30% in size)
Summary of the method: as §1

[10] = Quantitative High-Throughput drug screen in 47 multiple myeloma cell lines against the NCATS MIPE library collection: Karpas25_ECACC cell viability assay (AID 1918968; further: nearly all actives have a fitted effect of over 35% in size)
Summary of the method: as §1

[11] = Quantitative High-Throughput drug screen in 47 multiple myeloma cell lines against the NCATS MIPE library collection: KMS27_JCRB cell viability assay (AID 1918970); further: nearly all actives have a fitted effect of over 30% in size
Summary of the method: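 Myeloma cells (500 per well) were exposed to MIPE 4.0 compounds for 48 h at 37 °C, 5% CO2; viability was read as ATP luminescence with CellTiter-Glo, normalized to DMSO-only (100%) and media-only (0%) wells.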

[12] = Quantitative High-Throughput drug screen in 47 multiple myeloma cell lines against the NCATS MIPE library collection: KMS12PE_JCRB cell viability assay (AID 1918972); further: nearly all actives have a fitted effect of over 30% in size
Summary of the method: as §3

[13] = Quantitative High-Throughput drug screen in 47 multiple myeloma cell lines against the NCATS MIPE library collection: KMS20_JCRB cell viability assay (AID 1918973); further: nearly all actives have a fitted effect of over 45% in size
Summary of the method: as §1

[14] = Quantitative High-Throughput drug screen in 47 multiple myeloma cell lines against the NCATS MIPE library collection: KMS21BM_JCRB cell viability assay (AID 1918974); settings: ATP luminescence, 48 h; viability: at 45.8 µM (top of the series)
Summary of the method: as §1

[15] = Quantitative High-Throughput drug screen in 47 multiple myeloma cell lines against the NCATS MIPE library collection: KMS26_JCRB cell viability assay (AID 1918975); further: nearly all actives have a fitted effect of over 45% in size
Summary of the method: (§4)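 Luminescent ATP measurement with CellTiter-Glo gives viability, scaled between DMSO-only wells (100%) and media-only wells (0%). Cells, 500 per well, faced library compounds for 48 hours at 37C.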

[16] = Quantitative High-Throughput drug screen in 47 multiple myeloma cell lines against the NCATS MIPE library collection: MMM1_PLB cell viability assay (AID 1918976); further: nearly all actives have a fitted effect of over 35% in size
Summary of the method: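 500 cells/well per myeloma line exposed to pinned MIPE 4.0 compounds for 48 h at 37 °C, 5% CO2. Viability read as ATP by CellTiter-Glo luminescence, normalised to DMSO-only (100%) and media-only (0%) wells.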

[17] = Quantitative High-Throughput drug screen in 47 multiple myeloma cell lines against the NCATS MIPE library collection: ARD_JJKsccE7 cell viability assay (AID 1918929)
Summary of the method: as §1

[18] = Quantitative High-Throughput drug screen in 47 multiple myeloma cell lines against the NCATS MIPE library collection: JIM3_ECACC cell viability assay (AID 1918963; further: nearly all actives have a fitted effect of over 35% in size)
Summary of the method: as §3

[19] = Quantitative High-Throughput drug screen in 47 multiple myeloma cell lines against the NCATS MIPE library collection: KHM11_PLB cell viability assay (AID 1918962); further: nearly all actives have a fitted effect of over 35% in size
Summary of the method: as §3

[20] = Quantitative High-Throughput drug screen in 47 multiple myeloma cell lines against the NCATS MIPE library collection: KMS12BM_JCRB cell viability assay (AID 1918971); further: nearly all actives have a fitted effect of over 35% in size
Summary of the method: as §4
Potency means the concentration at half of the fitted maximal effect.

SMILES	Potency [1]	Potency [2]	Potency [3]	Potency [4]	Potency [5]	Potency [6]	Potency [7]	Potency [8]	Potency [9]	Potency [10]	Potency [11]	Potency [12]	Potency [13]	Potency [14]	Potency [15]	Potency [16]	Potency [17]	Potency [18]	Potency [19]	Potency [20]
O=c1[nH]c2ccc(Cl)cc2c(N[C@@H]2CN3CCC2CC3)c1-c1nc2ccccc2[nH]1	74.3 nM (active)	2640 nM (active)	5900 nM (active)	46.9 nM (active)	332 nM (active)	41.8 nM (active)	33.2 nM (active)	1050 nM (active)	418 nM (active)	235 nM (active)	187 nM (active)	83.3 nM (active)	166 nM (active)	26.4 nM (active)	2640 nM (active)	6620 nM (active)				
O=C1C=CC[C@@H]2[C@H]3CCCN4CCC[C@@H](CN12)[C@@H]34	inactive	inactive	inactive	inactive	inactive							inactive	inactive							
C1=C2CCCN[C@H]2[C@@H]2C[C@H]1[C@@H]1CCCCN1C2	inactive	inactive	inactive	inactive	inactive			inactive	inactive	inactive		inactive			inactive					
CC[C@@H](C(N)=O)N1CCCC1=O	inactive	inactive	inactive	inactive			inactive	inactive	inactive			inactive	inactive				inactive	inactive		
CCN1CCN(C(=O)Cc2ccc(Nc3ncc(F)c(Nc4ccc(C(=O)Nc5ccccc5Cl)cc4)n3)cc2)CC1	1050 nM (active)	3720 nM (active)	1870 nM (active)	2640 nM (active)	2960 nM (active)	2090 nM (active)	935 nM (active)	7430 nM (active)	6620 nM (active)		2960 nM (active)	1050 nM (active)	1180 nM (active)		8330 nM (active)		743 nM (active)	3720 nM (active)	2350 nM (active)	
c1ccc2c(CN3CCNCC3)cccc2c1	inactive	inactive	inactive	inactive		inactive	inactive		inactive		inactive	inactive			inactive			inactive	inactive	
COc1ccc2c(c1)CN(C)CC2c1ccc(Cl)c(Cl)c1 (centres undefined)	23500 nM (active)	20900 nM (active)	16600 nM (active)	14800 nM (active)	14800 nM (active)	7430 nM (active)	23500 nM (active)			209 nM (active)		23500 nM (active)		4180 nM (active)			10500 nM (active)			20900 nM (active)
C[C@@]12OC(=O)[C@]1([C@@H](O)[C@@H]1C=CCCC1)NC(=O)[C@H]2CCCl	11.8 nM (active)	10.5 nM (active)	9.3 nM (active)	7.4 nM (active)		20.9 nM (active)	1 nM (active)	33.2 nM (active)	23.5 nM (active)		18.7 nM (active)	18.7 nM (active)	29.6 nM (active)		10.5 nM (active)	132 nM (active)	1 nM (active)			
CCCCCC[C@H]1C(=O)O[C@H](C)[C@H](NC(=O)c2cccc(NC=O)c2O)C(=O)O[C@@H](C)[C@@H]1OC(=O)CC(C)C	235 nM (active)	41.8 nM (active)	935 nM (active)	418 nM (active)	332 nM (active)	372 nM (active)	83.3 nM (active)	296 nM (active)	132 nM (active)			469 nM (active)			132 nM (active)	148 nM (active)		46.9 nM (active)		
COc1cc2cc(c1Cl)N(C)C(=O)C[C@H](OC(=O)C(C)C)[C@]1(C)O[C@H]1[C@H](C)[C@@H]1C[C@@](O)(NC(=O)O1)[C@H](OC)C=CC=C(C)C2	inactive	inactive		inactive		inactive	inactive	inactive		inactive	inactive	inactive	inactive		inactive	inactive	inactive			
CC[C@@H]1[C@@H](C)O[C@@](O)([C@@H](C)[C@H](O)[C@H](C)[C@H]2OC(=O)C=CC=C[C@@H](C)[C@@H]([C@@H](C)[C@@H](O)[C@H](C)[C@@]3(O)C[C@H](O[C@H]4C[C@H](O)[C@H](O)[C@H](C)O4)[C@H](CC)[C@@H](C)O3)OC(=O)C=CC=C[C@@H]2C)C[C@H]1O[C@H]1C[C@H](O)[C@H](O)[C@H](C)O1	332 nM (active)	372 nM (active)	372 nM (active)	469 nM (active)		264 nM (active)	1050 nM (active)	833 nM (active)	1050 nM (active)	743 nM (active)	264 nM (active)	372 nM (active)	833 nM (active)		526 nM (active)	743 nM (active)		935 nM (active)	1050 nM (active)	935 nM (active)
COC1=C[C@@H]2[C@@H]3Cc4ccc(OC)c(O)c4[C@]2(CCN3C)CC1=O	3320 nM (active)	26400 nM (active)	20900 nM (active)		10500 nM (active)		8330 nM (active)						1660 nM (active)				6620 nM (active)		4690 nM (active)	
